Most compounds without a hit are left out; they make up all but 6.1% or so of the library.
D3 antag: blocks the human D3 dopamine receptor; AID 652054; P35462; D3R cells, DiscoveRx beta-arrestin luminescence, antagonist mode; hits give low values; 360,000 tested, 2.5% active; max response, negative = inhibition, %; in the data active means max response below about -50%; inconclusive means no clear call, values can overlap the other calls; further: on the % scale 0 is the no-effect control and ±100 the full control effect
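Cells expressing the human receptor were seeded at 1500 cells/well, incubated overnight at 37 degrees C in 5% CO2, then exposed to library compounds with dopamine controls for 90 minutes at 37 degrees C before luminescent detection.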
ERG-DNA inh: ERG Ets/DNA interaction inhibition; P11308; fluorescence polarization, His-ERG Ets domain / labelled DNA; Potency, µM (titrated, usually from 76.9 µM), inactives show at the highest dose FP activity, negative = inhibition, hits mostly inhibitors; 370,000 tested, 0.028% active; active means well fitted inhibition curve with a large enough effect in the polarisation, with a control signal flat; inconclusive means small, poorly fitted or top-dose-only effect, or effect the other way, or a change in a side signal; inactive means no such curve, though single readings can be large or run the other way; the % refers to the polarisation;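 further: polarization taken with two DNA probes labelled with fluorescein and Texas red; potency means the concentration at half of the fitted maximal effect; % of control where 0% means no effect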
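His-tagged ERG Ets domain (1 uM in the protein solution; 300mM KCl, 50mM Tris-HCl, 1mM EDTA, 1mM DTT, pH 7.5) received compound, then a probe mix of 5 nM fluorescein-DNA and 100nM Texas-615-DNA. Fluorescence polarization was read for both dyes.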
D1 antagonist: blocks dopamine activation of the human D1 receptor. AID 504652. 360,000 tested, 3.2% active. activity change, negative = inhibition, % at 10 µM. P21728. HEK293 TREx D1 cells, calcium flux, dopamine EC80; hits give low values; in the data active means activity change below about -30%; further: on the % scale 0 is the no-effect control and ±100 the full control effect
Target sequence (P21728 whole entry, looked up): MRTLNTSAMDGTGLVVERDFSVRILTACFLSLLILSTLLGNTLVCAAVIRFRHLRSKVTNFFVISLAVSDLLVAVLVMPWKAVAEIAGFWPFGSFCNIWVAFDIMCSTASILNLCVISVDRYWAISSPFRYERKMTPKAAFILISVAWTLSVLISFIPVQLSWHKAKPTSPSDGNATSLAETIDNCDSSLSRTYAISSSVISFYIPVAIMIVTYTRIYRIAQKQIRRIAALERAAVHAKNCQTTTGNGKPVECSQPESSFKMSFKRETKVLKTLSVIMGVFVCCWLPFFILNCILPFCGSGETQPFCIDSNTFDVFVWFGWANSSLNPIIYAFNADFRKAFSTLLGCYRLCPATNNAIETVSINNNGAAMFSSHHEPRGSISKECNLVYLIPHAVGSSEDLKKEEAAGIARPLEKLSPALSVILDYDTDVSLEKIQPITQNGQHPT
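After overnight tetracycline induction at 30 C, force-coupled D1 HEK293 cells took up a no-wash calcium dye at room temperature. Compounds were added and monitored 180 s, and the response to EC80 dopamine was then recorded.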
D1 ag: activates the human D1 dopamine receptor; HEK293 T-REx D1 cells, calcium flux, agonist mode; activation, % at 2 µM; 360,000 tested, 1% active; in the data active means activation above about 30%; further: 0% is about no effect
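Agonism was scored from calcium flux recorded over 180 s (1 read/s) after pintool compound addition, following a 10-cycle baseline. Cells were inducible force-coupled HEK293 TREx D1, plated overnight at 30 C and loaded with no-wash calcium dye.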
D1 potentiator: potentiators of human D1 dopamine receptor | P21728 | HEK293 TREx D1 cells, calcium flux, dopamine EC20 potentiation | potentiation, % at 10 µM | 360,000 tested, 0.036% active; in the data active means potentiation above about 30%; further: 0% is about no effect
D3 ag: D3 dopamine receptor (human) agonism. P35462. D3R DiscoveRx beta-arrestin cells, luminescence, 90 min. max activation, %. 410,000 tested, 0.58% active. AID 652048; in the data active means max activation above about 30%; further: 0% is about no effect
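Agonist-mode cell screen: cells plated at 1500/well and incubated overnight at 37 °C, then exposed to library compounds for 90 min at 37 °C. Detection reagent was added for 30–60 min at room temperature, and luminescence was read.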
An asterisk follows results filed as active; ? = inconclusive; . = no result given.

SMILES	D3 antag	ERG-DNA inh	D1 antagonist	D1 ag	D1 potentiator	D3 ag
CCN(c1ccccc1)c1nnc(NC(=O)Nc2ccc(Br)c(C)c2)s1	.	3.8%	-1.6	2.2	-3.3	-4.5
NC(=O)N1CCN(CCCN2c3ccccc3Sc3cc(Cl)ccc32)CC1	-69.0*	.	.	.	.	-7.1
CN1CCN(c2nc(-c3ccccn3)nc3ccccc23)CC1	-50.7*	-1.2%	4.4	4.2	-1.9	4.5
Cc1ccccc1Nc1nnc(SCc2cc([N+](=O)[O-])cc3c2OCOC3)s1	12.8	-4.1%	-1.2	2.1	-0.7	-4.9
Cc1cc2[nH]c(=O)c(=O)[nH]c2cc1S(=O)(=O)NC1CCC(C)CC1 (stereo unspecified)	5.5	0.6%	4.3	2.0	1.4	-4.4
CC(C)Oc1ccc(C(CC(=O)NCCCN(C)C)c2ccc(F)cc2)cc1 (stereo unspecified)	-13.3	12.7%	-37.2*	2.4	-6.6	-5.8
CC(C)CCNC(=O)C(=O)Nc1cc2c3c(c1)CC(=O)N3CCC2	11.6	1.5%	-24.2	0.1	-7.6	39.1*
CCCc1cc(C(=O)Nc2ccc(C(=O)c3ccc(C)cc3)cc2)n(C)n1	47.1	13.1%	-34.9*	6.0	-14.1	0.5
CC(C)OC(=O)c1ccc(NC(=O)CSc2nc(-c3cccs3)cc(C(F)(F)F)n2)cc1	.	4.9%	-21.1	4.1	-5.8	2.6
CCC(COC)NC(=O)CCc1nnc(Cc2c[nH]c3ccccc23)o1 (stereo unspecified)	-6.7	-6.5%	1.9	1.2	1.3	-0.4
O=[N+]([O-])c1cc(S(=O)(=O)N2CCOCC2)ccc1N1CCCC1	-5.0	-5.9%	-30.8*	1.1	5.9	1.2
CC(=O)NC(c1ccco1)c1ccc2cccnc2c1O (stereo unspecified)	-62.2*	-2.6%	1.1	2.9	-10.2	-6.3
O=C(CN1C(=O)C2C3C=CC(C3)C2C1=O)Nc1nc2ccccc2[nH]1 (stereo unspecified)	31.5	-8.9%	6.7	0.4	-3.5	-5.9
CCOC(=O)C1=C(CN2CCN(c3ccccc3OC)CC2)NC(=O)NC1c1ccccc1 (stereo unspecified)	.	-0.4%	-32.3*	1.8	-2.8	-1.8
CC(C)(C)c1ccc(C(=O)CCC(=O)OCC(=O)NCCc2ccc(S(N)(=O)=O)cc2)cc1	0.9	-6.0%	-34.2*	4.7	-3.9	3.5
Cc1nc(C(=O)NNC(=O)c2ccccc2)c(C(F)(F)F)o1	0.1	-7.9%	18.9	1.5	0.6	4.4
COc1ccc(N(C)S(=O)(=O)c2cccc3cccnc23)c(OC)c1	33.8	-0.8%	-14.8	0.8	-6.1	30.7*
CCC(=O)Nc1ccc(S(=O)(=O)N2CCc3ccccc32)cc1	7.9	-8.3%	-40.8*	8.4	-8.4	5.1
O=C(CCC(=O)c1cccs1)OCc1nnc(-c2ccccc2)o1	-2.2	-2.0%	-39.0*	2.2	-7.8	0.3
COc1ccc(C(CNC(=O)c2cccc(NS(=O)(=O)c3ccccc3)c2)N2CCCC2)cc1 (stereo unspecified)	-88.0*	7.3%	.	.	.	-2.0
CCCn1c(=O)c(C(=O)Nc2ncccc2C)c(O)c2ccccc21	4.0	-3.0%	-15.6	48.5*	0.2	6.9
Cc1c(C(=O)NCc2ccc3c(c2)OCO3)sc2nc(-c3ccc(F)cc3)cn12	16.0	-4.8%	-41.8*	4.3	-12.1	-2.4
COc1ccccc1C(=O)NC1(C(F)(F)F)C(=O)Nc2c1c(=O)[nH]c(=O)n2CCc1ccccc1 (stereo unspecified)	.	-23.5%	-7.1	0.9	-6.8	-5.8
CCc1ccc(/C=C/C(=O)c2ccc(S(=O)(=O)N(C)C)cc2)cc1	9.9	.	-62.1*	49.6*	0.0	1.6
Cc1oc(C(C)(C)C)cc1C(=O)Nc1ccc2c(c1)OCCO2	28.6	-0.8%	-17.4	2.2	-11.3	-0.4
SMILES	D3 antag	ERG-DNA inh	D1 antagonist	D1 ag	D1 potentiator	D3 ag
CC(C)(C)OC(=O)N1CCCN(C(c2cc3ccccc3o2)c2nnnn2C(C)(C)C)CC1 (stereo unspecified)	2.0	.	.	.	.	5.8
CCOC(=O)c1c(C)c(C(=O)NCCN2CCOCC2)c(C)n1CC	-15.3	1.2%	-3.6	2.8	0.8	-9.2
CC(C)(C)c1ccccc1NC(=O)c1ccc2c(c1)SC1=NS(=O)(=O)CCN12	7.0	-18.4%	-21.7	1.6	3.0	0.1
COc1cccc(NC(=O)[C@H](NC(=O)[C@@H]2Cc3ccccc3CN2)c2ccccc2)c1	-92.1*	-3.7%	0.9	8.6	0.7	-18.1
Cc1ccc2[nH]c(CSc3nnc(NC(=O)c4ccccc4C)s3)cc(=O)c2c1	.	-8.0%	2.0	-0.6	-2.8	4.0
CC(=O)N1c2ccc(S(=O)(=O)NCc3ccc(Cl)cc3)cc2CC1C (stereo unspecified)	.	-6.3%	-32.4*	8.4	-5.5	-13.2
O=C(c1cccs1)N1CCN(Cc2ccccc2)CC1	-16.8	7.0%	3.8	8.6	-8.2	10.7
COc1ccc(CN2C3CCC2CC(NC(=O)c2cccc(F)c2)C3)cc1 (stereo unspecified)	-86.4*	2.4%	-25.5	8.1	-10.7	-15.1
CCN(c1ccccc1)c1nnc(NC(=O)Nc2ccc(C)cc2)s1	.	0.8%	-34.5*	-2.4	-2.8	3.3
CSc1ccc(COC(=O)c2cc([N+](=O)[O-])ccc2N2CCOCC2)cc1	-23.8	-6.1%	-21.8	8.7	-6.8	-24.1
O=C(NCCCN1CCc2ccccc2C1)C1CCN(S(=O)(=O)N2CCC3(CC2)OCCO3)CC1	-64.8*	-0.9%	1.9	0.7	-5.2	-11.6
O=C(N/N=C/c1ccc([N+](=O)[O-])s1)c1cccc(Br)c1	0.0	-2.8%	-9.1	11.3	-3.4	-0.4
Cc1ccc(NC(=O)COC(=O)CNC(=O)C2CCCCC2)c(Br)c1	1.4	4.0%	-11.3	0.8	-6.1	6.2
CC(=O)Nc1ccc(N2N=C(C)C(N=Nc3ccccc3)C2=O)cc1 (stereo unspecified)	-16.5	-1.6%	3.8	-0.9	-3.1	-3.3
O=C(c1cccc(F)c1)N1CCc2ccccc2C1	6.8	-10.3%	-5.7	21.7	6.8	8.9
Cc1noc(C)c1Cn1c(C)c(C(=O)NCc2ccc3c(c2)OCCO3)sc1=O	3.3	.	.	.	.	1.3
CC(=O)c1ccc(S(=O)(=O)NCC2(N3CCOCC3)CCCCC2)cc1	10.2	-2.9%	0.1	0.8	-7.6	-1.7
CCN(CC)C(=O)c1ccc(CS(=O)(=O)Cc2ccccc2)cc1	6.7	-4.2%	-30.7*	6.5	-0.3	0.6
Cn1nnnc1SCCCNCc1ccccc1OCc1ccccc1F	.	1.1%	-15.6	16.3	-1.7	-22.9

Source: PubChem BioAssay
